System: Plasmodium falciparum
Assay: GSK_TCMDC: Inhibition of Plasmodium falciparum 3D7 in whole red blood cells, using parasite LDH activity as an index of growth. Test compounds present at 2uM
Assay type: functional

SMILES | Inhibition [%]
CCCCCCCCNCCCSCCCNCCCCCCCC.Cl | 97
CCC1(C)N=C(N)N=C(N)N1c1ccc(Cl)cc1.Cl (stereo not given) | 95
Cl.O=S(=O)(Nc1cc2c(cc1OCc1ccccc1)CCN(C1CCC1)CC2)c1ccc(-c2ccc(Cl)cc2)cc1 | 92
Cc1cccc2nc(-c3cccc(-c4cccc(NC(=O)c5ccc(C(N)=O)cc5)c4)c3)[nH]c12 | 100
O=[N+]([O-])c1cc2c(cc1C=NNc1nc(=Nc3ccccc3)[nH]c(=Nc3ccccc3)[nH]1)OCO2 | 98
COC(=O)CCCOc1cc(Cc2cnc(N)nc2N)cc(OC)c1OC | 95
CC(C)(C)c1ccc(CNC(=O)c2cc(CNC3CCC(N)CC3)ccc2O)cc1 (stereo not given) | 94
COc1c(C2CCN(CCCCNC(=O)c3ccc(-c4ccc(Cl)cc4)cn3)CC2)ccc2c1CCCC2 | 93
Nc1nccc2ccc(-c3cccc(OCc4ccccc4)c3)cc12.O=C(O)C(F)(F)F | 100
COc1c(F)ccc2ncc(Cl)c(CCN3CCC(NCc4ccc5c(n4)NC(=O)CS5)CC3)c12.Cl | 98
Br.CCOc1ccc(CCCON2C(=N)N=C(N)NC2(C)C)cc1 | 93
CCN(CC)CCCN(Cc1ccc(-c2ccc(C(F)(F)F)cc2)cc1)C(=O)Cn1c(SCc2cccc(F)c2F)cc(=O)c2ccccc21.O=C(O)C(O)C(O)C(=O)O | 87
O=C(/C=C/c1ccc(Cl)c(Cl)c1)NCCCCCN1CCC(CCCNC(=O)Nc2ccc(C(F)(F)F)cc2)CC1 | 91
O=C(Nc1ccc(Br)cc1)c1cc(Br)ccc1NS(=O)(=O)c1ccc(C(F)(F)F)cc1 | 100
c1cncc(Oc2ccc(Nc3ccnc4cc(-c5cccc(CNCCN6CCOCC6)c5)ccc34)cc2)c1 | 100
CC(C)COc1ccc(Cl)cc1Cc1nc(-c2nc3cccc(CN4CCN(C)CC4)c3[nH]2)cs1 | 99
Cc1ccc(C2(CN3CCC(NC(=O)c4cc[nH]n4)CC3)CCCCC2)cc1 | 97
Cl.N#Cc1ccc2c(c1)CCN(CCC1CCC(NC(=O)/C=C/c3cccc4ccccc34)CC1)CC2 (stereo not given) | 96
COc1ccc(NC(=O)Nc2ccc(-c3ccc(-c4nc5cccc(C)c5[nH]4)s3)cc2)cc1 | 100
Cc1cc2cc(-c3ccc(CN)cc3)ccc2nc1N | 92

SMILES | Inhibition [%]
O=C(c1cnn(-c2ccccc2)c1C(F)(F)F)N1CCN(c2ccnc3cc(Cl)ccc23)CC1 | 89
Nc1ncc(Cc2ccc3c(ccc4ccccc43)c2)c(N)n1 | 97
COc1ccc2nccc([C@@H](O)CN3CCC(NCc4ccc5c(c4)oc(=S)n5C)CC3)c2c1.O=C(O)/C=C/C(=O)O | 100
Oc1ccc2[nH]c(-c3cccc(F)c3)nc2c1CN1CCC(N2CCCC2)CC1 | 100
Cc1cccc2nc(-c3cccc(-c4ccc(NC(=O)CCc5c[nH]cn5)cc4)c3)[nH]c12 | 100
COc1ccc(-c2cccc(NC(=O)c3ccc(Cl)cc3)c2)cc1CNC(C)C.O=C(O)C(F)(F)F | 100
CCOC(=O)C(C)(C)Oc1ccc(CN(Cc2ccc(CC(C)C)cc2)C(=O)Nc2ccc(F)cc2F)c(OC)c1 | 97
CN1CCC(NCc2ccc(-c3cccc(S(=O)(=O)NCCc4ccccn4)c3)cc2)CC1.O=C(O)C(F)(F)F | 84
CC(=O)Nc1nc(C(=O)Nc2cccc(-c3cccc(-c4nc5cc(F)ccc5[nH]4)c3)c2)cs1 | 100
CN1CCN(CC(=O)Nc2cccc(-c3ccc(-c4nc5cc(C(F)(F)F)ccc5[nH]4)cc3)c2)CC1 | 100
COc1ccc(-c2cccc(NC(=O)c3cccc(Cl)c3)c2)cc1CN1CCNCC1.O=C(O)C(F)(F)F | 100
CC(=NNC(S)=NC(c1ccccc1)c1ccccc1)c1ccccn1 | 98
CCCN1CCN(Cc2ccc(C(=O)Nc3ccc(Cl)cc3)cc2)CC1.O=C(O)C(F)(F)F | 94
CCN(CCS(C)(=O)=O)Cc1ccc(-c2ccc3ncnc(Nc4ccc(OCc5cccc(F)c5)c(Cl)c4)c3c2)o1.Cc1ccc(S(=O)(=O)O)cc1 | 100
O=C(Nc1ccc(-c2ccc(-c3nc4ccccc4[nH]3)cc2)cc1)Nc1ccc(Cl)c(Cl)c1 | 100
COc1cc(COc2c(C)nc(N)nc2N)cc(OC)c1OC.Cl | 100
N#Cc1cccc(Nc2nccc(NCC(O)c3ccccc3C(F)(F)F)n2)c1 (stereo not given) | 98
O=C(NC1CCC1)C1CCN(C(c2ccccc2)c2cc(F)cc(F)c2)CC1 (stereo not given) | 94
CC(C)(C)NC(=O)c1ccc(Oc2ccc(OC(F)(F)F)cc2)c(NC(=O)C(C)(C)C)c1 | 89
O=C(Nc1ccc2c(c1)CCC2)N[C@H]1CCN(CCCCCNC(=O)C2CC2c2ccc(Cl)c(Cl)c2)C1 (stereo not given in full) | 86
